From PubChem
eIF4H inh – inhibitors of RNA binding by human eIF4H; inhibition, % at 35 µM; eIF4H fluorescence polarization binding assay; 290,000 tested, 0.94% active; Q15056; AID 2012;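 further: calls also rest on retests at 20 µM and on dose response follow-up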
EBV gp42 inh – inhibitors of Epstein-Barr virus glycoprotein 42. Q1HVG2. Fluorescence polarization binding assay, mP read-out. inhibition, % (tested at 21.74 µM). 220,000 tested, 0.42% active. AID 1085; in the data active means inhibition above about 50%
Target sequence (Q1HVG2 whole entry, looked up): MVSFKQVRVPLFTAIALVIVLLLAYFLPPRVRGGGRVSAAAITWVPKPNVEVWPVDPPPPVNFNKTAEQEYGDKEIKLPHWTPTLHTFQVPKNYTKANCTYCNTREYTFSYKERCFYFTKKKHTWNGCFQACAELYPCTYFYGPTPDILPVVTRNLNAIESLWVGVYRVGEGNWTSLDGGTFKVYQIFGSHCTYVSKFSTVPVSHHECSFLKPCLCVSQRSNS
MEX-5 binding – C. elegans MEX-5 TCR-2 RNA binding activity. Q9XUB2. MEX-5/FITC-TCR2 RNA binding, fluorescence polarization; hits give low values. activity score (negative = inhibition of binding), % at 10 µM. 300,000 tested, 0.38% active;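 active means inhibition past about -25% in most replicates, and total fluorescence under double the plate's negative control median, limit read from the data; inconclusive means replicates evenly split on the limit, or fluorescence at least double controls; inactive means too little inhibition in most replicates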;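 further: 0% = DMSO and -100% = 5 µM competing unlabeled TCR2 RNA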
PABP polyA inh – blocks human PABP binding to poly(A) RNA. fluorescence polarization. calls only at 35 µM. 290,000 tested, 1% active;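 further: calls also rest on retests at 20 µM and on dose response follow-up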
MLLE-PAM2 inh – blocks PAM2 peptide binding to the PABP1 MLLE domain. AID 588489. P11940. inhibition, % at 20 µM. GST-MLLE / FITC-PAM2 fluorescence polarization. 360,000 tested, 0.36% active; in the data active means inhibition above about 35%, passing the limit was not always enough;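 further: plate controls were DMSO wells with GST-MLLE for no effect and wells lacking GST-MLLE protein for full effect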
* = called active by the depositor. In the library only some 1.8% were active in any assay of this set; here they are far more common. Unless noted, how the calls were made is not given here.

Screening CCCC(=O)N1CCC1(C)C(=O)Nc1ccc(OC(F)F)cc1 (stereo not drawn) returned MLLE-PAM2 inh -25.
Cc1cccc(-n2c3nc(=O)[nH]c(=O)c-3cc3cc([N+](=O)[O-])ccc32)c1 was read as eIF4H inh 19, EBV gp42 inh -8, MEX-5 binding 1, PABP polyA inh inactive and MLLE-PAM2 inh -92.
For CN(C)CCCNc1c2c(nc3ccccc13)CCC2 the results were eIF4H inh 42, MEX-5 binding 4, PABP polyA inh active and MLLE-PAM2 inh 18.
Screening O=C(CCS(=O)(=O)c1ccc(Br)cc1)N1CCCCCC1 returned eIF4H inh 94*, MEX-5 binding 0, PABP polyA inh inactive and MLLE-PAM2 inh -3.
O=C(CSc1nnnn1-c1ccccc1)NC(=O)NCc1ccco1 was read as eIF4H inh 92, EBV gp42 inh 46, MEX-5 binding 3, PABP polyA inh inactive and MLLE-PAM2 inh -42.
CCn1c2ccccc2c2cc([N+](=O)[O-])ccc21 was read as eIF4H inh -4, EBV gp42 inh -21, MEX-5 binding 2, PABP polyA inh inactive and MLLE-PAM2 inh 3.
Screening N#CC(C#N)=Cc1cccn1-c1ccc(S(N)(=O)=O)cc1 returned eIF4H inh 0.5*, EBV gp42 inh 5, MEX-5 binding 0, PABP polyA inh active and MLLE-PAM2 inh 9.
`CC(C)Cc1nnc(NC(=O)c2cc3c(s2)CCC3)s1` gave eIF4H inh 54*, EBV gp42 inh -38, MEX-5 binding -1, PABP polyA inh inactive and MLLE-PAM2 inh -24.
For O=C(c1cccc(C(=O)N2CCN(c3ncccn3)CC2)c1)N1CCN(c2ncccn2)CC1 the results were eIF4H inh -12, EBV gp42 inh -12, MEX-5 binding 2, PABP polyA inh inactive and MLLE-PAM2 inh 6.
For C/C=C/C=C/C(=O)[C@@H]1[C@@H]([C@]2(C)OC(=O)C(C)=C2O)[C@H]2/C(=C(O)/C=C/C=C/C)C(=O)[C@]1(C)C(=O)C2(C)O (stereo partly drawn) the results were eIF4H inh 61*, EBV gp42 inh -9, MEX-5 binding -5, PABP polyA inh inactive and MLLE-PAM2 inh -8.
Brc1ccc(C2Nc3cccc4cccc(c34)N2)s1 was read as eIF4H inh 94, EBV gp42 inh -5, PABP polyA inh inactive and MLLE-PAM2 inh 2.
`COc1ccc(S(=O)(=O)N(C)C[C@@H]2Oc3cc(C#CC4CCCCC4)ccc3S(=O)(=O)N([C@@H](C)CO)C[C@@H]2C)cc1` gave MLLE-PAM2 inh -50.
For O=C1NC(c2ccccc2)(C(F)(F)F)SC2=CCCCCN12 (stereo not drawn) the results were eIF4H inh -2, EBV gp42 inh -4, MEX-5 binding 0, PABP polyA inh inactive and MLLE-PAM2 inh 42*.
Cc1ccc(Cc2c(-c3ccc(Cl)cc3)nc3c(C)cc(Br)cn23)cc1 was read as MLLE-PAM2 inh -5.
For Cc1cc([N+](=O)[O-])nn1CC(=O)NNC(=S)Nc1ccc([N+](=O)[O-])cc1 the results were eIF4H inh 14, EBV gp42 inh 5, MEX-5 binding -37*, PABP polyA inh inactive and MLLE-PAM2 inh 29.
Screening COC(=O)c1ccc(C(=O)N2CCCCCC2(C)C(=O)NC(C)C)cc1 (stereo not drawn) returned MLLE-PAM2 inh 4.
For CN(C)S(=O)(=O)c1cccc(NC(=O)c2cc3c(=O)n4ccccc4nc3s2)c1 the results were eIF4H inh -13, EBV gp42 inh 4, MEX-5 binding 1, PABP polyA inh inactive and MLLE-PAM2 inh -8.
`O=C1N=C(N2CCOCC2)S/C1=C/c1cc2c(cc1[N+](=O)[O-])OCO2` gave eIF4H inh 87*, EBV gp42 inh 0, MEX-5 binding 1, PABP polyA inh active and MLLE-PAM2 inh -7.
Screening CN1CC=C2C(C#N)=C(N)C(C#N)(C#N)[C@H](c3cccc(Cl)c3)C2C1 (stereo partly drawn) returned eIF4H inh inconclusive, EBV gp42 inh 58*, MEX-5 binding -59*, PABP polyA inh inconclusive and MLLE-PAM2 inh 87.
Screening O=C(N/N=C/c1ccc(N2CCOCC2)cc1)c1ccccc1OCCOc1ccccc1 returned eIF4H inh 104*, EBV gp42 inh -58, MEX-5 binding 8, PABP polyA inh active and MLLE-PAM2 inh -32.
Screening Cc1cc(C(N)=O)c2ccccc2n1 returned eIF4H inh -2, EBV gp42 inh -7, MEX-5 binding 1, PABP polyA inh inactive and MLLE-PAM2 inh 4.
`CCNC(=O)C1CCCN(C(=O)Cc2cccs2)CC1` (stereo not drawn) gave MLLE-PAM2 inh -1.
For Cc1c(N=C2N=C(NC(=O)c3ccc(F)cc3)c3ccccc32)c(=O)n(-c2ccccc2)n1C the results were eIF4H inh inconclusive, EBV gp42 inh 116*, MEX-5 binding -9, PABP polyA inh inconclusive and MLLE-PAM2 inh -139.
For COC(=O)C1=C(C)N(Cc2ccccc2)C(=NCC(C)C)N[C@H]1c1ccccc1 the results were eIF4H inh 94, MEX-5 binding inconclusive and PABP polyA inh active.
Screening CCC(OC(=O)CC1Sc2ccccc2NC1=O)C(=O)NCC1CCCO1 (stereo not drawn) returned eIF4H inh 1, EBV gp42 inh -8, MEX-5 binding -1, PABP polyA inh inactive and MLLE-PAM2 inh 40*.
For Cc1cc(C)n2nc(C(=O)Nc3ccc4c(c3)CCC4)nc2n1 the results were eIF4H inh 2.1*, EBV gp42 inh -6, MEX-5 binding -2, PABP polyA inh inactive and MLLE-PAM2 inh -16.
For CC1CCCC(C)N1C(=O)COC(=O)CSc1ccc([N+](=O)[O-])cc1 (stereo not drawn) the results were MLLE-PAM2 inh 21.
CCOC(=O)c1nc2sc3c(c2c(=O)[nH]1)CCCC3 was read as eIF4H inh inconclusive, EBV gp42 inh -16, MEX-5 binding 0, PABP polyA inh active and MLLE-PAM2 inh -6.
For Cn1c(SCc2ccc([N+](=O)[O-])cc2)nc2c(c1=O)SCC2 the results were eIF4H inh active, EBV gp42 inh -7, MEX-5 binding -1, PABP polyA inh active and MLLE-PAM2 inh 18.
`FC(F)(F)c1ccc(Cl)c(-n2c(-c3cc(-c4ccco4)[nH]n3)n[nH]c2=S)c1` gave eIF4H inh inconclusive, EBV gp42 inh 3, MEX-5 binding -3, PABP polyA inh active and MLLE-PAM2 inh -54.
O=C(NCCO)/C(=C\c1cccs1)NC(=O)c1cccs1 was read as eIF4H inh 3, EBV gp42 inh -12, MEX-5 binding 0, PABP polyA inh active and MLLE-PAM2 inh -4.
For O=C(COC(=O)c1ccc(F)cc1F)Nc1ccc2c(c1)OCO2 the results were MLLE-PAM2 inh -1.
Screening COC(=O)Cc1ccc(OC2(C)CCN(Cc3ccccc3OC(F)F)C2)cc1 (stereo not drawn) returned MLLE-PAM2 inh 17.
`CC(=O)OCCCCCCCCCCC[N+]1(C)CCCCC1` gave eIF4H inh 3, EBV gp42 inh -5, MEX-5 binding 2, PABP polyA inh active and MLLE-PAM2 inh -129.
`S=C(CN1CCCC1=S)N1CCOCC1` gave MLLE-PAM2 inh 8.
For COc1ccc(S(=O)(=O)C(C#N)c2nc3ccccc3nc2N2CCC(C)CC2)cc1 (stereo not drawn) the results were eIF4H inh 64*, MEX-5 binding -47* and PABP polyA inh active.
